Only some compounds are listed: those with a hit (about 28% of all), similar ones and a draw of the others.
PLK1 PBD inh = Plk1 (human) PBD binding inhibition. P53350. Plk1 PBD phosphopeptide binding, fluorescence polarization. inhibition, %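 (tested at about 20 µM)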. 97,000 tested, 0.13% active. AID 693; in the data active = inhibition above about 34%, passing the limit was not always enough
CYP2C19 inhib = blocks human cytochrome P450 2C19 | P33261 | 96,000 tested, 21% active | CYP2C19 Supersomes, luciferin-H EGE luminescence, 30 min | inhibition, % at 5 µM;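 active = CYP2C19 inhibition above a set limit at 5 µM in the primary screen, cut at about 50% in these data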;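 also: plate controls were negative control wells for no effect and 2.5 mM tranylcypromine positive control for full effect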
CYP2C9 act = activators of human CYP2C9; recombinant CYP2C9, luciferin-H conversion, luminescence; stronger effect = higher value; factor 1 = untreated enzyme, 0 = blocked; 96,000 tested, 1.4% active; activation factor at 5 µM; AID 1024;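 active = activation factor of 2 or more for CYP2C9 at a 5 µM dose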;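 also: 0 = sulfaphenazole-blocked wells and 1 = vehicle-only wells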
Target sequence (P11712 whole entry, looked up): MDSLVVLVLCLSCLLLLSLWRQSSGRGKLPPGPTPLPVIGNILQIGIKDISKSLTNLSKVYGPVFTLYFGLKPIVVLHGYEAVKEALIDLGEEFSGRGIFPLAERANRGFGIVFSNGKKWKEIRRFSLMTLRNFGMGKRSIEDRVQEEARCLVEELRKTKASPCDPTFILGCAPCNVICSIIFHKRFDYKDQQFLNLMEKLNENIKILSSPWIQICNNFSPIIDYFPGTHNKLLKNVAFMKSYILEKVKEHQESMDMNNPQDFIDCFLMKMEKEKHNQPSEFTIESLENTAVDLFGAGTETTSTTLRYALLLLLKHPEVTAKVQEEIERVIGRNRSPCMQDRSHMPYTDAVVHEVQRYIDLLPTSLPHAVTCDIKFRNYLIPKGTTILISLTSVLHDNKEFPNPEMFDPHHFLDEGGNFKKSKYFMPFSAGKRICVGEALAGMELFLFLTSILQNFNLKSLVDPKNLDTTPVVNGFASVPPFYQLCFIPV
CYP2C19 act = cytochrome P450 2C19 (human) activation; activation factor at 5 µM; AID 1025; 96,000 tested, under 10 active; recombinant CYP2C19, luciferin-H EGE luminescence; stronger effect = higher value; 0 = fully inhibited enzyme, 1 = untreated enzyme;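 active = activation factor of at least 2 at 5 µM in the primary screen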;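 also: 0 = wells with 2.5 mM tranylcypromine and 1 = vehicle-only wells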
CYP2C9 inhib = blocks human cytochrome P450 2C9 | AID 777 | P11712 | CYP2C9 Supersomes, luciferin-H conversion, luminescence | inhibition, % at 5 µM | 96,000 tested, 20% active;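 active = blocking of liver enzyme CYP2C9 beyond about 50% at 5 µM, limit read from the data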
PLK1 inh = inhibitors of human PLK1 kinase; recombinant PLK1 kinase, TR-FRET peptide phosphorylation; 97,000 tested, 0.53% active; inhibition, % at 10 µM;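 active = inhibition of 50% or more in the single-concentration screen; inactive = inhibition below 50%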;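 also: 0% = DMSO max control and 100% = H-89 dihydrochloride min control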
* marks the source's active call; other numbers are inactive results; · = not tested or not shown.

SMILES | PLK1 PBD inh | CYP2C19 inhib | CYP2C9 act | CYP2C19 act | CYP2C9 inhib | PLK1 inh
O=C(O)c1ccccc1C(=O)NCC(O)COCC1CC=CCC1 (stereo not given) | 30.4 | 92.0* | 0.9 | 0.1 | 12.8 | -14.5
C=C(C)Cn1c(CCCNC(=O)C(C)(C)C)nc2ccccc21 | 14.8 | · | · | · | · | -11.7
Cc1sc2nc(C(C)C)nc(SCC(=O)NCc3ccco3)c2c1C | -10.3 | 77.6* | 0.2 | 0.2 | 82.2* | 1.5
C/C(=N/Oc1nc(C)cc(C)n1)c1ccc(F)cc1 | 15.2 | 14.9 | 1 | 0.9 | 3.9 | -14.8
O=C(/C=C/c1cccs1)Nc1nc(-c2ccccc2)cs1 | -24.2 | 70.2* | 0.2 | 0.3 | 85.0* | -8.4
CC(C)c1nc(N2CCOCC2)c(C#N)c2c1CCCC2 | 17.5 | 80.3* | 0.6 | 0.2 | 41.5 | -14.5
CC1CCN(C(=S)c2ccccc2O)CC1 | -3.4 | 94.4* | 0.7 | 0.1 | 29.0 | -8.2
Cc1ccc2[nH]cc(C(=O)CN3CCN(c4ccccc4F)CC3)c2c1 | -5.0 | 20.9 | 0.8 | 0.8 | 18.0 | -2.3
COc1ccc(N(Cc2cc3ccc(C)cc3[nH]c2=O)C(C)=O)cc1 | -9.7 | 9.8 | 0.8 | 0.9 | 24.3 | -16.3
CC(=O)Nc1ccc(S(=O)(=O)NCCSCc2ccco2)cc1 | 6.6 | 60.0* | 0.3 | 0.4 | 65.5* | -8.9
CCc1cccc(CC)c1N(COC)C(=O)Cn1c(CO)nc2ccccc21 | 0.1 | 35.8 | 0.5 | 0.6 | 51.0* | -5.1
N#Cc1cc2c(=O)n3ccccc3nc2n(CC2CCCO2)c1=N (stereo not given) | -16.6 | · | · | · | · | -1.7
CCCn1c(=O)c2ccccc2n2c(Sc3nnnn3-c3ccccc3)nnc12 | · | 21.8 | 0.6 | 0.8 | 40.6 | ·
NC(=O)C1CCN(c2ccc(C(F)(F)F)cc2[N+](=O)[O-])CC1 | 24.7 | · | · | · | · | -14.3
CC(/C=N\N1CCN(c2ccc(Cl)cc2)CC1)=C\c1ccccc1 | 9.7 | 2.0 | 1 | 1 | -1.9 | -8.4
COc1ccc(-n2nnnc2-c2cnc(N3CCCC3)nc2C(F)(F)F)cc1 | 0.7 | 87.5* | 0.4 | 0.1 | 63.6* | -15.1
COc1ccc(C2OC34CCCCC3C(C#N)(C#N)C2(C#N)C(=N)O4)cc1 (stereo not given) | 12.9 | 16.2 | 0.9 | 0.8 | 10.0 | -5.0
CC(C)/C=C1\CCCCC1N(C)C(=O)NC(C)C (stereo not given) | -10.1 | 58.5* | 0.7 | 0.4 | 34.6 | -1.2
CC(=O)c1ccc(NC(=O)CCNS(=O)(=O)c2cccc3nonc23)cc1 | · | 48.9 | 1.1 | 0.5 | -5.8 | ·
CCOC(=O)c1c(C)[nH]c(C)c1C(=O)COC(=O)CCOc1ccccc1OC | 0.2 | 77.0* | 0.2 | 0.2 | 83.3* | 65.0*
O=C(O)c1cc(-c2ccc3c(c2)OCO3)nc2ccccc12 | · | -2.5 | 0.6 | 1 | 39.7 | ·
O=C(Nc1ccc(Nc2ccccc2)cc1)C1CC1 | 9.4 | 58.9* | 0.5 | 0.4 | 50.1* | -5.5
CC(C)C(C(=O)Nc1cccnc1)N1C(=O)c2ccccc2C1=O (stereo not given) | 13.2 | 30.2 | 0.4 | 0.7 | 63.2* | -10.9
Cc1cccc(/C=N/NC(=O)c2cc3c(s2)-c2ccccc2CC3)c1 | 1.6 | 8.7 | 1 | 0.9 | 4.5 | -11.8
CCN(C(=O)c1cc2cc(OC)ccc2oc1=O)c1ccccc1 | 0.5 | 15.5 | 0.6 | 0.8 | 35.8 | -13.3
SMILES | PLK1 PBD inh | CYP2C19 inhib | CYP2C9 act | CYP2C19 act | CYP2C9 inhib | PLK1 inh
Cc1nc2c(n1C1CCCCC1)C(=O)c1ccccc1C2=O | 15.0 | 80.9* | 0.4 | 0.2 | 55.4* | -9.8
CCCC(C(=O)Nc1nccs1)c1ccccc1 (stereo not given) | -13.6 | 54.2* | 0.5 | 0.5 | 48.3 | -4.2
Cc1ccc(NC2=NC(c3ccc(O)cc3)n3c(nc(C)cc3=O)N2)cc1 (stereo not given) | -9.0 | 0.6 | 0.8 | 1 | 20.6 | -12.8
O=C(Nn1c(=O)[nH]c2ccsc2c1=O)c1ccccc1 | -2.6 | -15.1 | 1.1 | 1.2 | -13.1 | -7.1
CCC(=O)c1ccccc1OCCCN1C(=O)NC(C)(C)C1=O | -6.9 | 61.9* | 0.5 | 0.4 | 47.9 | -5.3
COc1ccccc1OCC(=O)c1[nH]c(C)c(C(C)=O)c1C | 0.3 | 35.2 | 0.9 | 0.6 | 11.4 | -2.9
CN(C(=O)c1cccc(Nc2ccc(-c3ccc4c(c3)OCCO4)nn2)c1)C1CCCCC1 | -10.3 | · | · | · | · | -5.4
COc1ccc(NC(=O)C2CC(=O)n3cnnc3S2)cc1 (stereo not given) | 9.5 | 5.8 | 1 | 0.9 | 3.1 | -11.5
Fc1ccccc1-c1nc(-c2ccccc2)no1 | 9.5 | · | · | · | · | -0.5
Cc1nc(Nc2ccc3c(c2)OCCO3)c2oc3ccccc3c2n1 | -11.2 | 85.1* | 0.2 | 0.1 | 75.7* | -14.6
COc1ccc(NC(=O)c2cccc(N3C(=O)NC4CC3(C)Oc3ccccc34)c2)cc1 (stereo not given) | 10.4 | 88.7* | 0.1 | 0.1 | 89.8* | -3.0
O=C(/C=C/c1ccccc1)NC(=S)NNC(=O)c1cccnc1 | -11.9 | 0.9 | 0.5 | 1 | 50.6* | -13.1
Cc1ccccc1OCC(=O)N/N=C/c1cccn1C | -10.2 | 29.0 | 1 | 0.7 | -3.5 | -7.0
Cc1cccc(Nc2ncnc3nc[nH]c23)c1C | -41.5 | · | · | · | · | 56.0*
O=C(CCN1C(=O)c2ccccc2C1=O)N1CCCCCC1 | -17.2 | 3.9 | 1.2 | 1 | -23.0 | -5.0
CCOC(=O)c1cccc(NC(=O)COc2ccc([N+](=O)[O-])cc2)c1 | 3.5 | 56.6* | 0.2 | 0.4 | 77.2* | -9.3
O=C(Cn1c(C2CC2)nc2ccccc2c1=O)Nc1ccc(Br)cc1 | -3.9 | 55.6* | 0.5 | 0.4 | 50.8* | -6.4
O=C(Cc1cccs1)Nc1ccc(Cl)cc1 | 7.9 | 94.4* | 0.4 | 0.1 | 64.0* | -11.1
CCOC(=O)c1ccccc1NC(=O)COc1ccccc1 | -5.2 | 16.4 | 1.3 | 0.8 | -33.9 | -8.4
COc1nnc(-c2ccc(N3CCOCC3)c(NC(=O)c3ccco3)c2)c2ccccc12 | 12.5 | 25.0 | 0.3 | 0.8 | 65.3* | -10.1
COC(=O)c1cccc(N(C(=O)c2cnccn2)C(C(=O)NCc2ccccc2)c2ccco2)c1 (stereo not given) | 16.2 | 71.4* | 0.5 | 0.3 | 47.7 | -11.8
CCOc1ccc(NC(=O)CNc2ccc(C)cc2Cl)cc1 | -19.3 | 77.7* | 0.7 | 0.2 | 33.2 | -4.3
COC(=O)c1ccc(CSc2nc3ccc(Cl)cc3[nH]2)o1 | -14.8 | 54.4* | 0.2 | 0.5 | 79.9* | -2.5
COc1ccc(-n2c(=S)[nH]c3cc(C(=O)NCCCN4CCCC4=O)ccc3c2=O)c(OC)c1 | 10.6 | -7.3 | 1 | 1.1 | -0.5 | 4.5
O=C(COC(=O)c1ccc[nH]c1=O)NCC1CCCO1 (stereo not given) | 12.7 | · | · | · | · | -7.4
COC(=O)c1cc(Cl)c(NC(=O)/C=C/c2ccc(OC)c(OC)c2)cc1OC | 7.9 | 11.2 | 0.9 | 0.9 | 14.7 | -3.2
O=C(Nc1c(C(=O)NCc2ccco2)cnn1-c1ccccc1)c1ccc(F)cc1 | 18.4 | 42.6 | 0.6 | 0.6 | 41.9 | -1.9

Bioassay records as filed in PubChem.
